About 83,000 compounds went through this panel and 20% of them were active in at least one assay; those are over-represented in the sample as a whole.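 Assay: single dose, 48 h. Readout: percent growth (0 = no net growth; negative = cell death). Active: <10.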 A number with no mark means an inactive call.

This assay has as its system HL-60(TB) leukemia. Description: NCI-60 one-dose screen, 48 h (100 = growth as untreated, 0 = no growth, -100 = all killed). The note with it: 10 µM unless noted.
Consider `C=CN(C(=O)N1CCN(c2cc3c(cc2F)c(=O)c(C(=O)O)cn3C2CC2)CC1)c1nc(-c2ccc(Cl)cc2)cs1`, for which the growth was 10.7%.

On to `Cn1c(NCCc2ccc(O)c(O)c2)nc2c1c(=O)n(Cc1ccc(Cl)cc1)c(=O)n2C`, for which the growth is 13.2%.

On to `CN(C)c1ncc(-c2ccc(C(F)(F)F)cc2)c(NC2CCCCCC2)n1`, for which the growth was 39.8%.
